“And” between values parts separate entries of the source, which are not always exact repeats. Equal values may be shown once. Inconclusive results are not listed. Some compounds were tested as several samples or in several runs, with calls that do not always agree. The source made the active and inactive calls. Unless noted, calls come from the whole dose curve; as a rule, active = well fitted curve in either direction with a large enough effect (not every such curve was filed as active); inconclusive = small, poorly fitted or top-dose-only effect, or another doubt; inactive = flat fitted curve, though single readings scatter.

Test [1] in a line: AP1 Signaling Pathway (AID 357). Note: % is set by controls: 0 for no effect and ±100 for the full control effect. To be noted: ME-180 AP-1-bla reporter, EGF-induced, beta-lactamase ratio, 5 h. Summed up: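 Cells are seeded overnight, exposed to compound titrations and an EC50 level of EGF for 5 hours at 37 °C, then loaded with CCF4 dye for 2.5 hours. Beta-lactamase activity under the AP-1 element is read as a blue/green ratio.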
The target in test [2] is Cytochrome P450 1A2 (Homo sapiens) (UniProt P05177). Put plainly: p450-cyp1a2 (AID 410; calls by dose curve; note: potency is the fitted concentration of half-maximal effect). To be noted: recombinant CYP1A2, luciferin-ME demethylation, luminescence; series mostly up to 57 µM. Summed up:
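20nM CYP1A2, 100uM Luciferin-ME (=Km), 100mM KPO4; cpd 10 min RT; +NADPH regen, 60 min RT; stop/detect 20 min; luminescence. Normalized to furafylline 57 uM = full inhibition.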

Test [3] in a line: NFAT Signaling Pathway (AID 444).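 Note: carbachol stimulus at about its EC50 of 1 µM final; % is set by controls: 0 for no effect and ±100 for the full control effect.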 To be noted: Jurkat NFAT-bla M1, carbachol, beta-lactamase ratio, 5 h. Summed up: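 Read-out: CCF4 FRET ratio (460 nm/530 nm) after 1 h RT dye loading, used for %activity and AC50 from titration series. Cells: Jurkat NFAT-β-lactamase/M1 line, treated with compound plus 1 uM carbachol for 5 h, 37 °C.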
Test [4] is described as follows: Stat Signaling Pathway (AID 446).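 Note: ME-180 cervical cancer cells given 40 pM IL-6 alongside compound; SIE-controlled beta-lactamase reporter measured as 460/530 nm FRET emission ratio; % is set by controls: 0 for no effect and ±100 for the full control effect.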 To be noted: ME-180 (cervical carcinoma) SIE beta-lactamase reporter, IL-6 stimulated, 5 h. Summed up: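 Normalization used AC90 stimulation (300 pM IL-6) and AC90 inhibition (125 nM pan-JAK inhibitor at 40 pM IL-6). The underlying signal is SIE-driven beta-lactamase in ME-180 cells after 5 h IL-6 exposure with compound.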
Test [5] addresses Glucocorticoid receptor (Homo sapiens) (UniProt P04150). Nature of the test: GR-GFP Redistribution (AID 450;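 active = compounds whose dose series gives a full or clear partial fitted curve of increased nuclear translocation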; note: potency is the fitted concentration of half-maximal effect). To be noted: U2OS GR-GFP nuclear translocation, laser cytometry, 2 h.
For test [6] the target is unchanged. Put plainly: GR-EFC Redistribution (AID 451; calls by dose curve; note: potency is the fitted concentration of half-maximal effect). To be noted: CHO-K1 GR-EFC translocation, beta-gal luminescence, 2 h. The gist of the method: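 Translocation of GR-ED fusion to nuclear EA restores b-gal, read by luminescence after 1 h room-temperature detection. Engineered CHO-K1 biosensor cells, 1,000/well, exposed 2 h at 37 C to titrations up to 46 uM final.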

Test [7] has as its target Mitogen-activated protein kinase 10 (Mus musculus) (UniProt Q61831). Put plainly: JNK3 AlphaScreen Assay (AID 530).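 Note: kinase came from lysate of stimulated human HepG2 cells; signal reports phosphorylation of biotinylated GST-cJun 1-79 at Ser73 with 10 µM ATP; % is set by controls: 0 for no effect and ±100 for the full control effect.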 To be noted: JNK3 lysate, c-Jun phosphorylation; series mostly up to 57.1 µM. Summed up:
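Kinase buffer: 20 mM Tris-HCl pH 7.6, 10 mM MgCl2, 1 mM DTT, 0.1 mM Na3VO4, 0.01% Tween-20; ATP 10 uM. Substrate biotin-GST-cJun(1-79), enzyme from activated HepG2 lysates. Detection by Ser73 phospho-antibody AlphaScreen.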
In general terms: Alpha assays give light when donor and acceptor beads are brought close together.

Test [8] concerns the target 3',5'-cyclic-AMP phosphodiesterase 4B (Homo sapiens) (UniProt Q07343). Put plainly: qHTS Assay for Inhibitors of PDE-IV (AID 607; active = well fitted activation curve with a large enough effect in the main read-out, with a control signal flat, not every such curve was filed as active; note: % of control where 0% means no effect). To be noted: HEK293 ACTOne CNG channel cells, membrane potential fluorescence; series mostly up to 22.9 µM. Summed up: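 HEK293 ACTOne cells with CNG channel (1000/well), endogenous PDE4; membrane potential dye, compounds up to 22.9 uM final. Fluorescence Ex 535/Em 590; RO 20-1724 (100 uM final) as reference.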
(qHTS replaces the single test concentration by a dilution series.)

Test [9] in a line: qHTS Assay for Lipid Storage Modulators (AID 1519; calls by dose curve). To be noted: Drosophila S3 cells, BODIPY lipid droplet/cell ratio, laser cytometry, cells loaded with oleic acid; for activity change, negative = inhibition: at 25.7 µM (top of the series). Summed up:
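Cells seeded at 5,000 per well were treated with compounds over a concentration series and loaded with oleic acid (400 uM, as added). Lipid droplet fluorescence (488 nm excitation, 500-530 nm channel) was read by laser-scanning cytometry and normalized to 20 uM Triacsin C.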

Test [10] addresses ATP-dependent 6-phosphofructokinase (Trypanosoma brucei brucei) (UniProt O15648). Nature of the test: qHTS Assay to Find Inhibitors of T. brucei phosphofructokinase: hit validation (AID 492961; active = well fitted curve in the direction sought with a large enough effect; an effect the other way counts as inactive or inconclusive). To be noted: T. brucei PFK, ADP-Glo luminescence; series mostly up to 24.3 µM. The gist of the method: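 Measures ADP output of PFK (1.25 nM) at 0.1 mM ATP, 0.5 mM F6P, pH 8.0 TEA buffer with 5 mM MgCl2. No-enzyme wells define full inhibition; uninhibited enzyme wells define zero.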

Test [11] addresses Ubiquitin carboxyl-terminal hydrolase 1 (Homo sapiens) (UniProt O94782). Put plainly: Inhibitors of USP1/UAF1: Pilot qHTS (AID 504865; active = well fitted curve in the direction sought with a large enough effect; an effect the other way counts as inactive or inconclusive;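 note: rhodamine fluorescence freed from ubiquitin-rhodamine substrate followed over time; top concentration of the series differs between compounds; % is set by controls: 0 for no effect and ±100 for the full control effect; nearly all actives have a fitted effect of over 35% in size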). To be noted: purified USP1/UAF1, Ub-rhodamine cleavage fluorescence; series mostly up to 54.9 µM. The gist of the method: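 Enzyme-free wells gave the negative control, while test wells held 1nM USP1/UAF1 preincubated with compound for 15 min at room temperature. Ub-Rho at 150nM final started the reaction, and fluorescence at 480/540 nm was recorded kinetically.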

Test [12] concerns the target Luciferin 4-monooxygenase (Photinus pyralis) (UniProt P08659). Put plainly: Biochemical firefly luciferase enzyme assay for NPC (AID 624030; active = well fitted curve in the direction sought with a large enough effect; an effect the other way counts as inactive or inconclusive;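 note: purified P. pyralis luciferase at 10 nM with luciferin and ATP substrate; 0% = DMSO and -100% = full luciferase inhibition by PTC124 control; nearly all actives have a fitted effect of over 70% in size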). To be noted: purified P. pyralis luciferase, luminescence, 5 min; series mostly up to 58.6 µM. The gist of the method: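 Direct inhibition of firefly luciferase enzyme (10 nM final, 50 mM Tris Acetate) assessed by luminescence within 5 minutes. Percent activity scaled between DMSO and PTC124 positive control, with concentration-effect curves classified by fit quality and response.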

Test [13] can be described thus: qHTS profiling for inhibitors of Plasmodium falciparum proliferation (AID 504749; active = well fitted curve in the direction sought with a large enough effect; an effect the other way counts as inactive or inconclusive;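 note: 0% = DMSO vehicle and full inhibition = artemisinin control; nearly all actives have a fitted effect of over 60% in size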). To be noted: P. falciparum in erythrocytes, SYBR Green DNA, 72 h, at 28.7 µM (top of the series). Summed up: (§1)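 In a 72 h erythrocytic culture (37 C, humidified, 5% CO2) at 2.5% hematocrit and 0.3% starting parasitemia, compounds were tested; SYBR Green I in detergent lysis buffer stained parasite DNA overnight.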

The next test relates to AS120. The test is described as above. To be noted: P. falciparum in erythrocytes, SYBR Green DNA, 72 h; series mostly up to 28.7 µM. The gist of the method:
as §1

A further test concerns CP201. The test is described as above. To be noted: P. falciparum in erythrocytes, SYBR Green DNA, 72 h; series mostly up to 12.8 µM. Summed up:
as §1

The next test has as its system CP238. The test is described as above. To be noted: P. falciparum in erythrocytes, SYBR Green DNA, 72 h; series mostly up to 12.8 µM. Summed up: as §1
For another test, the system named is CP262. The test is described as above. To be noted: P. falciparum in erythrocytes, SYBR Green DNA, 72 h; series mostly up to 12.8 µM. The gist of the method:
as §1

The next test has as its system CP265. The description is as above. To be noted: P. falciparum in erythrocytes, SYBR Green DNA, 72 h; series mostly up to 12.8 µM. The gist of the method: as §1
The next test has as its system FAB9. Described as above. To be noted: P. falciparum in erythrocytes, SYBR Green DNA, 72 h; series mostly up to 12.8 µM. The gist of the method: as §1
In a further test the test system is JCK. The test is described as above. To be noted: P. falciparum in erythrocytes, SYBR Green DNA, 72 h; series mostly up to 12.8 µM. Summed up:
as §1

Where [14] appears, read: at 7.69 µM (top of the series) unless noted.
The mark [15] stands for this setting: measured here: cell count channel max response.
Where [16] appears, read: measured here: lipid channel max response.

Chain of 3',5'-cyclic-AMP phosphodiesterase 4B (Homo sapiens) (Q07343 whole entry, looked up): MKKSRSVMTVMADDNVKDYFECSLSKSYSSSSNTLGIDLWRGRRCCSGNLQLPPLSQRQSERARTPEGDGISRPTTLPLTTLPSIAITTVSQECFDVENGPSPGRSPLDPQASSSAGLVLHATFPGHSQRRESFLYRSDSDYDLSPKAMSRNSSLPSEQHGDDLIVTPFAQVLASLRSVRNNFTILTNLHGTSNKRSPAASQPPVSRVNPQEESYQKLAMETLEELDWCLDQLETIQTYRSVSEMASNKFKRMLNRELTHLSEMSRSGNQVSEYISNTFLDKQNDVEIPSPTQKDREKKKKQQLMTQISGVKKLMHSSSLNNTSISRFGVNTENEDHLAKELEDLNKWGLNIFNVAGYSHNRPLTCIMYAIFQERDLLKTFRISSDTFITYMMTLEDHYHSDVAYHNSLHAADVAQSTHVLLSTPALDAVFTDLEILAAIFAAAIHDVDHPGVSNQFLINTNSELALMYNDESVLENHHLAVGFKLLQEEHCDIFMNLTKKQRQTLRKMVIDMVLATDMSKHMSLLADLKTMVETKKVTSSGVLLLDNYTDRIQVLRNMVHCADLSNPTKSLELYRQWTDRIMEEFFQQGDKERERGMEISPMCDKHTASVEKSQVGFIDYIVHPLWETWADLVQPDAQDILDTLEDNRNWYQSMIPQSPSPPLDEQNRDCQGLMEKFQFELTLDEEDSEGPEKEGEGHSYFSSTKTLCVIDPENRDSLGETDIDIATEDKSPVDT
Chain of Cytochrome P450 1A2 (Homo sapiens) (P05177 whole entry, looked up): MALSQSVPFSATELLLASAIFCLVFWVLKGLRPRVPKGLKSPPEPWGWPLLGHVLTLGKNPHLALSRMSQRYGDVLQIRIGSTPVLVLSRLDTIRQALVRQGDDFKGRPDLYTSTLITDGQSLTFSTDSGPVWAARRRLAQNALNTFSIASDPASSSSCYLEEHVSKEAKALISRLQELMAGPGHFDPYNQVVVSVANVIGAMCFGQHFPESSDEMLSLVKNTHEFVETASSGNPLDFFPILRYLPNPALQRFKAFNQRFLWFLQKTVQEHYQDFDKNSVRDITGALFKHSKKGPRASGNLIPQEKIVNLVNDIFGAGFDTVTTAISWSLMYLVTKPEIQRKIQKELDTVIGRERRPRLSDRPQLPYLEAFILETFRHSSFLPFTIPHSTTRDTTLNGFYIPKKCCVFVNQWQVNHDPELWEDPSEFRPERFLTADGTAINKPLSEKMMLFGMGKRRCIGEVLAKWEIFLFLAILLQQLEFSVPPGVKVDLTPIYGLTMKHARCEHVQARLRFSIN
Chain of Glucocorticoid receptor (Homo sapiens) (P04150 whole entry, looked up, the tested form may be a part): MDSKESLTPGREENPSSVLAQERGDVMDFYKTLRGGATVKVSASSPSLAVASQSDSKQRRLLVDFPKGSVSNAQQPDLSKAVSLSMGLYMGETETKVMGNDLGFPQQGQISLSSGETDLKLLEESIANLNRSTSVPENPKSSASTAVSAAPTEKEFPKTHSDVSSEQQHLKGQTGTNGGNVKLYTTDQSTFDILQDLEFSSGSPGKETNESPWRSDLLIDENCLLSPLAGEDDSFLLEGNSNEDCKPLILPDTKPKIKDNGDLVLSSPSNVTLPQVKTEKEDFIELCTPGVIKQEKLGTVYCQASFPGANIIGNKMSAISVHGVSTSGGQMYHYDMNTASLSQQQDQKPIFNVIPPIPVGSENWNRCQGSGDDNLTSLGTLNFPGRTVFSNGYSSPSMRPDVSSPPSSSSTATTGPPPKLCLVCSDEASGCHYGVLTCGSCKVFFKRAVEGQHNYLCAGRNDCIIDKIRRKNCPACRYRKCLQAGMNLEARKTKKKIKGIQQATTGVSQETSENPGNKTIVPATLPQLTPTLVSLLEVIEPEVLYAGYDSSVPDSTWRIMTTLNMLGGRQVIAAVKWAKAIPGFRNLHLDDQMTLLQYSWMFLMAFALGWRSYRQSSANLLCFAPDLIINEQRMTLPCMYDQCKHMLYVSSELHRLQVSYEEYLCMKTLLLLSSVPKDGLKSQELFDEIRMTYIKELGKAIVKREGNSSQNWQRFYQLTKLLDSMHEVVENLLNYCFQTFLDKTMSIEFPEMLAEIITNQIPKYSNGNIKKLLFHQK
Chain of Ubiquitin carboxyl-terminal hydrolase 1 (Homo sapiens) (O94782 whole entry, looked up): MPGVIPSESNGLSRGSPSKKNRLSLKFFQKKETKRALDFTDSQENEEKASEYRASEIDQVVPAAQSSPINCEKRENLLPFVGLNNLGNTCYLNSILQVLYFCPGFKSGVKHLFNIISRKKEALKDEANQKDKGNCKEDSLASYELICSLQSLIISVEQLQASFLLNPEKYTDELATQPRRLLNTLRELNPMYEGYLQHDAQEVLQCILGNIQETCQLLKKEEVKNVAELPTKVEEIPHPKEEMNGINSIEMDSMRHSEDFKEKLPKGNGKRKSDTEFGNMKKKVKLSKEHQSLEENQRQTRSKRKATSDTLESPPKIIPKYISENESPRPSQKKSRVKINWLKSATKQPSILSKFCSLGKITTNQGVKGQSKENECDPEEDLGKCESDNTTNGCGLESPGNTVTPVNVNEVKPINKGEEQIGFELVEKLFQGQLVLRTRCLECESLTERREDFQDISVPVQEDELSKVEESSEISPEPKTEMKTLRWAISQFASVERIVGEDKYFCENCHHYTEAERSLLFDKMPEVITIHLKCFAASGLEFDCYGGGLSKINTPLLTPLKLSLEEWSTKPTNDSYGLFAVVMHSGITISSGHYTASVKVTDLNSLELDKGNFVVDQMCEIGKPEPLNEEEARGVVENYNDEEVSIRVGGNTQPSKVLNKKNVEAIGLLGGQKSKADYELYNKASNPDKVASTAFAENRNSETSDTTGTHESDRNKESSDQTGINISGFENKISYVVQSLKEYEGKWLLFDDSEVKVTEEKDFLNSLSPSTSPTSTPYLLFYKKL
Chain of ATP-dependent 6-phosphofructokinase (Trypanosoma brucei brucei) (O15648 whole entry, looked up): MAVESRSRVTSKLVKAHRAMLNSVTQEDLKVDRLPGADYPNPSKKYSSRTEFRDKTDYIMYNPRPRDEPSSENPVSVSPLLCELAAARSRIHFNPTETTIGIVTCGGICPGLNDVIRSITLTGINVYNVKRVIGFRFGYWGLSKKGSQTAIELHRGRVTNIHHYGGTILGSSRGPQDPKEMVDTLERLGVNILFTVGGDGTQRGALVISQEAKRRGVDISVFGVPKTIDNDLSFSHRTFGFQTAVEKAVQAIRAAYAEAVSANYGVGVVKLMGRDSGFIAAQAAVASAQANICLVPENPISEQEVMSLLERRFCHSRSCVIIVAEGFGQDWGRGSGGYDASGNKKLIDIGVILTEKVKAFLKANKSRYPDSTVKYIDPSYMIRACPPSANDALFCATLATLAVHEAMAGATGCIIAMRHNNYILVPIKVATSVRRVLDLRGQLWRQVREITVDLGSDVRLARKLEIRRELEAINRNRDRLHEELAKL
Chain of Luciferin 4-monooxygenase (Photinus pyralis) (P08659 whole entry, looked up): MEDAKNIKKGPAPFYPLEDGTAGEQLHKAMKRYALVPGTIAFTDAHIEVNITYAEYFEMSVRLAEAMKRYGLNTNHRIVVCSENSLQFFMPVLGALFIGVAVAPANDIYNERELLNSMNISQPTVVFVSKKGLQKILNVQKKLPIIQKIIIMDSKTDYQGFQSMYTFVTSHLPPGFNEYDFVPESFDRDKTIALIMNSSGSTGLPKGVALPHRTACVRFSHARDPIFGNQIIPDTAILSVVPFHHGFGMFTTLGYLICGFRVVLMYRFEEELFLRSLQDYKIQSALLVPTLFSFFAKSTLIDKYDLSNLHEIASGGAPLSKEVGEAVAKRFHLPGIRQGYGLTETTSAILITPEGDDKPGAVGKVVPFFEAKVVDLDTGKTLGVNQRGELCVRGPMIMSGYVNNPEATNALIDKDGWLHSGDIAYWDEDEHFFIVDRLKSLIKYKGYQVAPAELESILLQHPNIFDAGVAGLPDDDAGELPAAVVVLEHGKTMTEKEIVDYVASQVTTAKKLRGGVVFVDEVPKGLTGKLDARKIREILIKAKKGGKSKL

Take `C[C@H](NCCc1ccc(O)cc1)[C@@H](O)c1ccc(O)cc1`: the activity change, negative = inhibition was -5.73% (inactive) in test [1] (at 17.2 µM (top of the series)), 12.1% (inactive) in test [1] (at 38 µM (top of the series)), -28.4% [at 17.2 µM] (inactive) in test [3] (setting [14]) and -0.451% (inactive) in test [9]. Also, the Potency entry (in test [2]; in test [7]; in [8]; in [11]; with AS120; with CP201) was “inactive” in each case. Also, the Potency entry with CP238, in the test with CP262, in the test on CP265, in the test with FAB9 and in the test with JCK was “inactive” throughout. For the same compound, the values for the activity, negative = inhibition in test [4] (setting [14]), in [13] (parasite line A) and in test [13] (parasite line B) were 13.1% [at 17.2 µM] (inactive), 3.98% (inactive) and 6.27% (inactive), respectively. In addition, the Potency was > 46 µM (inactive) and > 20.6 µM (inactive) in [5]; > 46 µM (inactive) and > 20.6 µM (inactive) in [6]. In addition, the results for the max response in [9] (setting [15]) and in [9] (setting [16]) were -0.183% and -0.394%, respectively. Besides, the result in test [10] and in test [12] was inactive.
Consider `c1ccc([C@@H]2CN3CCSC3=N2)cc1`, for which the activity change, negative = inhibition in [1] (at 17.2 µM (top of the series)) is 0.374% (inactive); in test [1] (at 38 µM (top of the series)), 8.49% (inactive) and 7.24% (inactive); in [3] (at 17.2 µM (top of the series)), -19.6% (inactive); in [3] (at 38 µM (top of the series)) it was -1.25% (inactive) and -14% (inactive); in test [9], -1.37% (inactive). The Potency in [2] is 31.6 µM (active) and inactive and 10 µM (active); in [5], > 46 µM (inactive) and > 20.6 µM (inactive); in [6] it was > 46 µM (inactive) and > 20.6 µM (inactive). Further, the activity, negative = inhibition was -3.45% (inactive) in test [4] (at 17.2 µM (top of the series)) and 11.8% (inactive) in [4] (at 38 µM (top of the series)). Further, the Potency result in [7], in [8] and in [11] was “inactive” throughout. In addition, the max response in [9] (setting [15]) is 3.69%; in test [9] (setting [16]), -1.44%.
For `C[C@@]12CCC(=O)C=C1CC[C@H]1[C@H]3CC[C@](O)(C(=O)CO)[C@]3(C)CC(=O)[C@@H]12`, the activity change, negative = inhibition is 11.7% (inactive) in test [1] (at 17.2 µM (top of the series)); -1.21% (inactive) in test [1] (at 38 µM (top of the series)); -13.1% (inactive) in test [3] (at 17.2 µM (top of the series)); -9.72% (inactive) in test [3] (at 38 µM (top of the series)); -1.59% (inactive) in test [9]. The Potency entry in test [2], in [8] and in [11] was “inactive” in each case. Also, the values for the activity, negative = inhibition in test [4] (at 17.2 µM (top of the series)) and in test [4] (at 38 µM (top of the series)) were 8.63% (inactive) and -7% (inactive), respectively. The Potency in test [5] is 431 nM (active); in test [6], > 46 µM (inactive) and > 20.6 µM (inactive). The figures for the max response in test [9] (setting [15]) and in test [9] (setting [16]) were -0.115% and -3.69%, respectively.
With `C[C@@H](COc1ccccc1)N(CCCl)Cc1ccccc1`, the activity change, negative = inhibition is -0.257% (inactive) in test [1] (at 17.2 µM (top of the series)); 0.967% (inactive) in [1] (at 38 µM (top of the series)); -10.8% (inactive) in test [3] (at 17.2 µM (top of the series)); -22.8% (inactive) in test [3] (at 38 µM (top of the series)); 0.574% (inactive) in test [9]. Moreover, the Potency is 12.6 µM (active) in test [2]; > 46 µM (inactive) and > 20.6 µM (inactive) in test [5]; > 46 µM (inactive) and > 20.6 µM (inactive) in test [6]. Also, the activity, negative = inhibition in test [4] (setting [14]) was 1.89% [at 17.2 µM] (inactive). In addition, the Potency result in [7] and in test [8] was “inactive” throughout. Further, the max response was -7.22% in test [9] (setting [15]) and -6.85% in test [9] (setting [16]).
Turning to `COc1cc(=O)n(C)c2c(OC[C@@H](O)C(C)(C)O)cccc12`, the activity change, negative = inhibition in [1] (at 17.2 µM (top of the series)) is 11.5% (inactive); in test [1] (at 38 µM (top of the series)), 3.48% (inactive); in [3] (at 17.2 µM (top of the series)) it was 1.64% (inactive); in test [3] (at 38 µM (top of the series)) it was 5.18% (inactive); in test [9], -2.03% (inactive). For the same compound, the Potency was 20 µM (active) and 12.6 µM (active) in test [2]; > 46 µM (inactive) and > 20.6 µM (inactive) in [5]; > 46 µM (inactive) and > 20.6 µM (inactive) in test [6]. Besides, the values for the activity, negative = inhibition in [4] (at 17.2 µM (top of the series)) and in [4] (at 38 µM (top of the series)) were -4.39% (inactive) and 1.34% (inactive), respectively. The Potency result in test [7], in [8] and in [11] was “inactive” throughout. The max response in test [9] (setting [15]) was -7.54%; in test [9] (setting [16]) it was -18.8%.

For the origin of these results see PubChem BioAssay (NCATS).
